Assays:
Assay in all cases: log2 ratio of Biotin-Ahx-Ub-VS probe labelling (fragment/DMSO); higher = less target engagement (more negative = stronger competition), active = hit call of the paper (q ≤ 0.05, log2 ratio ≤ -1)
Conditions in all cases: compound concentration: 200 uM; treatment time: 3 h
ALG13 = target: T1, ALG13 (UniProt Q9NP73)
T1 sequence (whole entry): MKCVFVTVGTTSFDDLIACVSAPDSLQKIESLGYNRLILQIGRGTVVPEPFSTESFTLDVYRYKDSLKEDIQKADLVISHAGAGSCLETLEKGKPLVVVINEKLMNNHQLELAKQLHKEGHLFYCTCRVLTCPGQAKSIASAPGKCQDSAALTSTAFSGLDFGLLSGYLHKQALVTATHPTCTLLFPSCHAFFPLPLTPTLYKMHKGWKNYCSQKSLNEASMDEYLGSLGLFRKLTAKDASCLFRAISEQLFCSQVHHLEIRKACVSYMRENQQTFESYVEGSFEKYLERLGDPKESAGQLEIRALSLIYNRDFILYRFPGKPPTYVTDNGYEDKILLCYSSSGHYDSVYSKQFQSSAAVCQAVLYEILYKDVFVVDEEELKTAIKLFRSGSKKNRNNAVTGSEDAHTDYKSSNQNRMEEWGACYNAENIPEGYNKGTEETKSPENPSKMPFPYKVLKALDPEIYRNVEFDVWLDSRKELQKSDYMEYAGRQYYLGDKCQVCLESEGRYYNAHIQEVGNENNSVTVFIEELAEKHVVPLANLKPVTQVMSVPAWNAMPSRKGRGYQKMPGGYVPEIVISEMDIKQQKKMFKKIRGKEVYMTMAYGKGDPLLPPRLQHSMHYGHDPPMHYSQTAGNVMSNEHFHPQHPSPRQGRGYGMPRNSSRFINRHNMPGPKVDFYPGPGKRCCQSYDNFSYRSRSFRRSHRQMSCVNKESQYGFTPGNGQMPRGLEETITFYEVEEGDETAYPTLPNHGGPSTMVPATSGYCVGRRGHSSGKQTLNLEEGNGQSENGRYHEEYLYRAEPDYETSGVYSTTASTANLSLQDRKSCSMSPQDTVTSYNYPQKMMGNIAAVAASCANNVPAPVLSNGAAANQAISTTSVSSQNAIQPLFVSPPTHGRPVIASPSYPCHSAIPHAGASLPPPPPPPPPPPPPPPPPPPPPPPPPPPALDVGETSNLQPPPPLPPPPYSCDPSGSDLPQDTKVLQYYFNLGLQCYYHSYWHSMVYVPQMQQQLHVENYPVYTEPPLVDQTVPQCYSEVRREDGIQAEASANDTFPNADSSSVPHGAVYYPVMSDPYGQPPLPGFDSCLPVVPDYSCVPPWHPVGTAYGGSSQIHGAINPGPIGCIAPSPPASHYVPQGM
Method in brief: (§1)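 Fragment (200 µM) or vehicle was incubated for 3 h with triplicate HEK293T lysate samples of 495 µg, which were then treated with Biotin-Ahx-Ub-VS at 0.5 µM final for 1 h. Labelled DUBs were enriched on NeutrAvidin, digested with LysC and trypsin, and analysed by diaPASEF LC-MS/MS. Values are average log2 fragment/vehicle ratios from an unpaired t-test on global-median-normalised Spectronaut label-free quantities, using proteins with ≥2 unique peptides.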

ATXN3 = ATXN3 (UniProt P54252)
Chain of ATXN3 (P54252 whole entry): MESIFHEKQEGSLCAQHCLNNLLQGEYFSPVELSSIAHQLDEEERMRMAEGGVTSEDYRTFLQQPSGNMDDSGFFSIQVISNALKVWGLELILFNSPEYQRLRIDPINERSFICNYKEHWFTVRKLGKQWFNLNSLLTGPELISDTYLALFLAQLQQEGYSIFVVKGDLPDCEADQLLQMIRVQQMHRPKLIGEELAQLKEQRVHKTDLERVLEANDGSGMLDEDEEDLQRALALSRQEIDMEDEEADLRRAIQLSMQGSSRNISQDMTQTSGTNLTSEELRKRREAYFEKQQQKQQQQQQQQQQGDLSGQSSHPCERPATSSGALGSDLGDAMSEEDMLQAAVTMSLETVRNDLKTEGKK
Method in brief: as §1

BAP1 = target: T2, BAP1 (UniProt Q92560)
T2 sequence (whole entry): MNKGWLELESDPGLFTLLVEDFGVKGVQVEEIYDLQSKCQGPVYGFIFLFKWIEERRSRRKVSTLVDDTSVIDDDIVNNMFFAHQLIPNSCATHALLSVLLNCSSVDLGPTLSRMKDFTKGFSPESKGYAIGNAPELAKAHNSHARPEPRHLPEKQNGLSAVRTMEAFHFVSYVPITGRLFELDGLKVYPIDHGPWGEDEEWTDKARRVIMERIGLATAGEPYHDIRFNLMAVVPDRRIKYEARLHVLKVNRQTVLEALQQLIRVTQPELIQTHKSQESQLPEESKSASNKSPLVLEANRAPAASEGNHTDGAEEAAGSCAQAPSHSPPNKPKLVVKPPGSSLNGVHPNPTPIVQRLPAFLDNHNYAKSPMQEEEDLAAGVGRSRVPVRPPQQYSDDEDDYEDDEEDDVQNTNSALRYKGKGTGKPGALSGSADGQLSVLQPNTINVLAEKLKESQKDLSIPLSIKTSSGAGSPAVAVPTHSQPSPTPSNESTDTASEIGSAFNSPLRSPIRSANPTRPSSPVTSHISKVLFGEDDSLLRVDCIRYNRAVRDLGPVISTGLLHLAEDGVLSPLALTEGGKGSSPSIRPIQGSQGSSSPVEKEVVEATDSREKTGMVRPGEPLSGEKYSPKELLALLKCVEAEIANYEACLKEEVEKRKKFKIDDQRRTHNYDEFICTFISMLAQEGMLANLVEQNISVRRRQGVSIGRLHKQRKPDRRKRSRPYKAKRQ
Method in brief: as §1

EIF3F = EIF3F (UniProt O00303)
Chain of EIF3F (O00303 whole entry): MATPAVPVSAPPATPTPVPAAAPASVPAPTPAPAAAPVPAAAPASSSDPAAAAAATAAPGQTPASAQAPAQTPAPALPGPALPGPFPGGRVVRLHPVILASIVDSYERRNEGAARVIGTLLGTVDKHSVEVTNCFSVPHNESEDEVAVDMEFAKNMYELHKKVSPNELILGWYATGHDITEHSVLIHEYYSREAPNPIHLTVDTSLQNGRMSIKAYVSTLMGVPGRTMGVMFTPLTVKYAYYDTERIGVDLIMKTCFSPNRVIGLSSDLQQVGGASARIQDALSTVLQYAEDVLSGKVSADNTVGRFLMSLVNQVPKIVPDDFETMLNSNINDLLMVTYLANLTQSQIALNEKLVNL
Method in brief: as §1

EIF3H = EIF3H (UniProt O15372)
Chain of EIF3H (O15372 whole entry): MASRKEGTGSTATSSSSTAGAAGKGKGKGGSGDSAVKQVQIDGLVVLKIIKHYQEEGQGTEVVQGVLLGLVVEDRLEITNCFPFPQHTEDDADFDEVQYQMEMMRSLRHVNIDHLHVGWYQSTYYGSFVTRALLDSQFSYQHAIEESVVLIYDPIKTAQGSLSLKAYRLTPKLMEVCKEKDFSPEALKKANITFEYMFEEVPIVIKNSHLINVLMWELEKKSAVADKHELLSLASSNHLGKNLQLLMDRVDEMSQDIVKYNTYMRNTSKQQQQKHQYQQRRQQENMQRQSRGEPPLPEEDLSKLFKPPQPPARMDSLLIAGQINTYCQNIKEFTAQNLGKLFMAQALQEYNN
Method in brief: as §1

FAM105A = target: T3, FAM105A (UniProt Q9NUU6)
T3 sequence (whole entry): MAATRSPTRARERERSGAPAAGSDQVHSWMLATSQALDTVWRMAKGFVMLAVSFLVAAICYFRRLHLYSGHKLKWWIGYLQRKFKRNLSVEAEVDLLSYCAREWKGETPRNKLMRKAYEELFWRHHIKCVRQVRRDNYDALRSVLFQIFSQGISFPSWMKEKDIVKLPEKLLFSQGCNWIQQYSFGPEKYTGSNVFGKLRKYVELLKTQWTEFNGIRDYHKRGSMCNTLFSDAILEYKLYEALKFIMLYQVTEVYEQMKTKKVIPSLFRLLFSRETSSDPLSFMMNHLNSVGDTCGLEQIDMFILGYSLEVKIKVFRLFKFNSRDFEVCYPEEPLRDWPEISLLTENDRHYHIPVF
Method in brief: as §1

OTUB1 = OTUB1 (UniProt Q96FW1)
Chain of OTUB1 (Q96FW1 whole entry): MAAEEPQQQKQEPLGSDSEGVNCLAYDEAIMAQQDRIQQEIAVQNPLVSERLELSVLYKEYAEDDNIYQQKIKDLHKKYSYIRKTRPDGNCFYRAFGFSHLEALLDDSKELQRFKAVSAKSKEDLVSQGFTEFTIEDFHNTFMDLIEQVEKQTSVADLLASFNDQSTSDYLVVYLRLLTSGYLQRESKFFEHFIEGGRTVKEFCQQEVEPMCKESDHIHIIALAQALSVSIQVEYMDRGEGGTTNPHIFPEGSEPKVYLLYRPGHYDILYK
Method in brief: as §1

OTUD4 = target: T4, OTUD4 (UniProt Q01804)
T4 sequence (whole entry): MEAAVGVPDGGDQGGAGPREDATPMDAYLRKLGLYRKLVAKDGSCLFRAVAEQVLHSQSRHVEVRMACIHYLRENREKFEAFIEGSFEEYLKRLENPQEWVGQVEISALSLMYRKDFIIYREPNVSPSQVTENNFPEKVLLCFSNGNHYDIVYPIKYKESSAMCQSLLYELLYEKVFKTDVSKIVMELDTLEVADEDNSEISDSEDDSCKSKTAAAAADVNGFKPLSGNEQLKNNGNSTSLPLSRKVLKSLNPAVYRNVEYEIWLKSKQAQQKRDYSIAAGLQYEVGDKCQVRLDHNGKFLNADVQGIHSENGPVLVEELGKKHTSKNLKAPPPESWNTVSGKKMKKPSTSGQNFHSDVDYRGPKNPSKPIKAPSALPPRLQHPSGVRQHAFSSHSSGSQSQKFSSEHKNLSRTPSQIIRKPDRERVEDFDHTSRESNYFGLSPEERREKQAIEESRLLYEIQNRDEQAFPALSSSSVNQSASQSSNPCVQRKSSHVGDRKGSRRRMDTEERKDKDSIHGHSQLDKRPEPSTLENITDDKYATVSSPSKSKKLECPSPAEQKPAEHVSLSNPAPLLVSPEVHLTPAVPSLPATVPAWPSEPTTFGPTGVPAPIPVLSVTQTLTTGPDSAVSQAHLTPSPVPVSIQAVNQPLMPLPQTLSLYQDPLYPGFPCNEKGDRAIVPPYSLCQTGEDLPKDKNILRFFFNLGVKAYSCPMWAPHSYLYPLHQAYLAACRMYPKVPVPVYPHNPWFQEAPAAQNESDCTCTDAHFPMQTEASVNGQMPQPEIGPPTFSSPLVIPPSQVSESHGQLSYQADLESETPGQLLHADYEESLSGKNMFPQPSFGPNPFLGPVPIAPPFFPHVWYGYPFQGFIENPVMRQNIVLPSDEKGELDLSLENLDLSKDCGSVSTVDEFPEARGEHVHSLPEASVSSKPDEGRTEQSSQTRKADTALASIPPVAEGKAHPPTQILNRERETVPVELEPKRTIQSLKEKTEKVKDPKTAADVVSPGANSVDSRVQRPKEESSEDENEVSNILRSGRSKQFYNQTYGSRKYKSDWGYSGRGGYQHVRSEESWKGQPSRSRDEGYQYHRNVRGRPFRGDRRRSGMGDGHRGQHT
Method in brief: as §1

OTUD5 = target: T5, OTUD5 (UniProt Q96G74)
T5 sequence (whole entry): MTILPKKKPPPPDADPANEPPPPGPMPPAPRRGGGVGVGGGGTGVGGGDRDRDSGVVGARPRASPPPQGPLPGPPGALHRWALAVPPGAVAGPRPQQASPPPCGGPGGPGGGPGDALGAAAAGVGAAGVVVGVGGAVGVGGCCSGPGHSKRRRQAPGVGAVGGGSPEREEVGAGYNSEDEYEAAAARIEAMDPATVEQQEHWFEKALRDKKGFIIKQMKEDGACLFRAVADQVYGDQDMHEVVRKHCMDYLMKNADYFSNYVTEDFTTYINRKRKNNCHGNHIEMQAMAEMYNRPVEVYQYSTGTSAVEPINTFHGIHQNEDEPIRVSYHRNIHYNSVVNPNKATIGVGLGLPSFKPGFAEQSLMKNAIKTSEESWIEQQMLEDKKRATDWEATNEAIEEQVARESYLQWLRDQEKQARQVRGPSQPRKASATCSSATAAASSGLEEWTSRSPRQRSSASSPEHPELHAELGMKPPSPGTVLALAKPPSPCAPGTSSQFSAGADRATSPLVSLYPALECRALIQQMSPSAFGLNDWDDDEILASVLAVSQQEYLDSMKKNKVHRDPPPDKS
Method in brief: as §1

Measured: log2 ratio of Biotin-Ahx-Ub-VS probe labelling

Cc1ncc2c(n1)CCN(C(=O)CCl)C2
inactive: ALG13 -0.466 | ATXN3 -0.614 | BAP1 -0.39 | EIF3F -0.159 | EIF3H 0.129 | FAM105A 0.443 | OTUB1 -0.578 | OTUD4 -0.0123 | OTUD5 -0.606
